Source: PubChem BioAssay
USP17 block – blocks human USP17 ubiquitin-rhodamine cleavage; 47,000 compounds, 6.5% hits; inhibition, % at 50 µM; AID 1645855; A8MUK1; purified USP17, Ub-rhodamine cleavage fluorescence, 3 h
USP10 block – human USP10 deubiquitinase inhibition | Q14694 | purified USP10, Ub-rhodamine fluorescence, 60 min | inhibition, % at 20 µM | 47,000 compounds, 1.1% hits | AID 1645856
Target sequence (Q14694 whole entry, looked up): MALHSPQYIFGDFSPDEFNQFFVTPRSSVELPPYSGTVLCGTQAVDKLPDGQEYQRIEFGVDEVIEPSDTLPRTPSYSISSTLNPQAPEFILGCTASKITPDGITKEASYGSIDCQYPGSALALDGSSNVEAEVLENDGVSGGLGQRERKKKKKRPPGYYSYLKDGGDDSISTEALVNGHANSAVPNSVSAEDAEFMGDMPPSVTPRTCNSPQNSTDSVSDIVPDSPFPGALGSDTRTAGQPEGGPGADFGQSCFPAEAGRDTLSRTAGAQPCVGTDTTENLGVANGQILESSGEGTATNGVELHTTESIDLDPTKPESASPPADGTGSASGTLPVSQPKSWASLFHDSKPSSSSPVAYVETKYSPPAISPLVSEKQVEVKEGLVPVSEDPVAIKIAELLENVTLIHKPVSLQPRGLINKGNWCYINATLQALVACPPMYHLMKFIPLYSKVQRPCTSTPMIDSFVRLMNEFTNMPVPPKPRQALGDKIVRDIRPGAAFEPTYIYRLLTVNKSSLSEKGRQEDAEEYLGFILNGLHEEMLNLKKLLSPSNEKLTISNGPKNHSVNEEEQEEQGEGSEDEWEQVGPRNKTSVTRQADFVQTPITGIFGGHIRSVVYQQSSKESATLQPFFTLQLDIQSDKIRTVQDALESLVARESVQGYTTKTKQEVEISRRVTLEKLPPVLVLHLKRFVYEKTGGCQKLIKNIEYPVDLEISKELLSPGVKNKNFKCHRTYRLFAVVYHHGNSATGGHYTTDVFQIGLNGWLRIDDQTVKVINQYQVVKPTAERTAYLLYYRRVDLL
USP8 block – blocks human USP8 ubiquitin-rhodamine cleavage. 47,000 compounds, 4.2% hits. inhibition, % at 20 µM. purified USP8, Ub-rhodamine cleavage fluorescence, 30 min. P40818
USP28 block – blocks human USP28 ubiquitin-rhodamine cleavage; Q96RU2; purified USP28, Ub-rhodamine cleavage fluorescence, 30 min; inhibition, % at 25 µM; 47,000 compounds, 3% hits
USP30 block – human USP30 deubiquitinase inhibition; AID 1645860; purified USP30, Ub-rhodamine cleavage fluorescence; 47,000 compounds, 5.3% hits; inhibition, % at 25 µM; Q70CQ3
USP7 inh – human USP7 deubiquitinase inhibition. inhibition, % at 20 µM. 47,000 compounds, 0.3% hits. purified USP7, Ub-rhodamine cleavage fluorescence. Q93009
An asterisk follows results filed as active. Only some compounds are listed: those with a hit (about 13% of all), similar ones and a draw of the others. Cut-off read from the data, not from the text of the source: active = inhibition above about 30%; inactive = the rest.

Screening COCCN1C(=O)c2ccccc2C(C(=O)NCCc2ccc(OC)c(OC)c2)C1c1cccs1 (centres undefined) returned USP17 block 15.0, USP10 block 0.6, USP8 block 16.9, USP28 block 11.7, USP30 block 0.1 and USP7 inh 1.4.
For O=C(NCc1noc(C2CCCCC2)n1)C1CCCCC1 the results were USP17 block -4.3, USP10 block -0.8, USP8 block 1.4, USP28 block -6.1, USP30 block -13.6 and USP7 inh -5.4.
Screening CCC(=O)Nc1nc(-c2ccc(C)cc2)ns1 returned USP17 block 45.6*, USP10 block 0.3, USP8 block 2.7, USP28 block 6.3, USP30 block -79.8 and USP7 inh 1.8.
Screening COc1ccc(-c2cc3nc(Nc4cc(OC)c(OC)c(OC)c4)ccn3n2)cc1 returned USP10 block -11.3, USP8 block 14.0, USP28 block -10.2, USP30 block -74.2 and USP7 inh 0.0.
`COc1ccc(S(=O)(=O)NCC(c2ccc3c(c2)CCN3C)N2CCCC2)c(OC)c1` (centres undefined) gave USP17 block -5.6, USP10 block 0.7, USP8 block 1.4, USP28 block -3.7, USP30 block -4.2 and USP7 inh -1.2.
O=C1NC2(COC3(CCN(Cc4cccc(Cl)c4)CC3)C2)Nc2ccccc21 (centres undefined) was read as USP17 block -119.4, USP10 block -5.3, USP8 block -3.6, USP28 block -50.7, USP30 block -212.8 and USP7 inh 2.0.
Screening Brc1ccc(Sc2cnns2)cc1 returned USP17 block 18.4, USP10 block 6.4, USP8 block 15.8, USP28 block 37.8*, USP30 block 28.5 and USP7 inh -152.9.
`COc1cc(C2c3[nH]c4ccccc4c3C[C@@H]3C(=O)N(Cc4ccco4)CC(=O)N23)cc(OC)c1OC` (some centres undefined) gave USP17 block -2.9, USP10 block -3.1, USP8 block 14.0, USP28 block -8.1, USP30 block -29.2 and USP7 inh 1.3.
`Cc1nn(-c2ccccc2)c(C)c1C(=O)OCC(=O)Nc1cccc(Br)c1` gave USP17 block -15.4, USP10 block 7.4, USP8 block 3.5, USP28 block 81.0*, USP30 block -6.4 and USP7 inh -7.2.
N#C/C(=C\c1ccc(-c2cc(Cl)ccc2Cl)o1)c1nnc2n1CCCCC2 was read as USP17 block -164.8, USP10 block -9.0, USP8 block -217.3, USP28 block -260.2, USP30 block inactive and USP7 inh -124.2.
For Cn1c(=O)c(C(=O)Nc2ccc(F)cc2)cc2cccnc21 the results were USP17 block 4.4, USP10 block -1.8, USP8 block -1.5, USP28 block -7.5, USP30 block -7.6 and USP7 inh 3.1.
For COc1ccc(NC(=O)Cn2c(=O)n(CCC(=O)N3CCc4ccccc4C3)c(=O)c3ccccc32)cc1Cl the results were USP10 block 17.2, USP8 block 55.3*, USP28 block 10.5, USP30 block 18.6 and USP7 inh 9.2.
O=C(Cc1cccc(Cl)c1)NCCN1CCC(O)(c2cccc(F)c2)CC1 was read as USP17 block 7.5, USP10 block -1.9, USP8 block 3.1, USP28 block 17.0, USP30 block 33.8* and USP7 inh -3.2.
For Cc1nc(-c2ccccc2Cl)sc1C(=O)N[C@H](CO)c1ccccc1 the results were USP17 block -12.6, USP10 block -0.1, USP8 block -9.6, USP28 block 6.6, USP30 block -38.8 and USP7 inh 3.2.
For Cc1ccc(OC(C)C(=O)Nc2ccc3nsnc3c2)cc1C (centres undefined) the results were USP17 block 3.7, USP10 block 0.2, USP8 block 45.0*, USP28 block -63.9, USP30 block -18.8 and USP7 inh -1.4.
`CCn1c(CNc2ccc(Cl)cc2)nnc1SCC(=O)Nc1ccccc1` gave USP17 block 0.1, USP10 block 5.1, USP8 block 2.4, USP28 block 63.7*, USP30 block 9.2 and USP7 inh -21.7.
For O=C(Cc1ccc(Cl)cc1)N1CCN(c2ncnc3c2nnn3Cc2ccccc2)CC1 the results were USP17 block 7.3, USP10 block 10.4, USP8 block 3.2, USP28 block 12.0, USP30 block 35.1* and USP7 inh 3.0.
For CCCN1CNc2c(c(=O)[nH]c(=O)n2Cc2ccccc2Cl)C1 the results were USP17 block 20.5, USP10 block 6.1, USP8 block 0.6, USP28 block 9.5, USP30 block 22.0 and USP7 inh -1.2.
`COc1cccc(CNC(=O)c2ccc3c(c2)NC(=O)C2CCCN32)c1OC` (centres undefined) gave USP17 block 54.1*, USP10 block -3.2, USP8 block 70.3*, USP28 block -10.3, USP30 block -32.0 and USP7 inh -2.1.
For CCN1C(=O)c2ccccc2Sc2ccc(C(=O)NCc3ccc(C)cc3)cc21 the results were USP17 block -0.6, USP10 block 9.2, USP8 block -0.1, USP28 block 38.4*, USP30 block 25.8 and USP7 inh 18.4.
Screening N#Cc1ccc(COC(=O)c2ccc3ccccc3n2)cc1 returned USP17 block -14.0, USP10 block -3.1, USP8 block -5.3, USP28 block 64.2*, USP30 block -28.8 and USP7 inh -11.2.
Screening Cc1ccc(C(=O)N2CCc3cc(-c4csc(NC(=O)CN(C)C5CCCCC5)n4)ccc32)cc1 returned USP17 block 23.2, USP10 block -4.1, USP8 block 58.0*, USP28 block 12.0, USP30 block -15.2 and USP7 inh -2.9.
Cc1ccc(C(=O)NCCc2nnc3ccc(SCc4c(F)cccc4Cl)nn23)cc1 was read as USP17 block 5.9, USP10 block 2.2, USP8 block 15.2, USP28 block 15.7, USP30 block 30.2* and USP7 inh -3.8.
NC(=O)c1cc2ccccc2nc1C1CCN(C(=O)c2ccccn2)CC1 was read as USP17 block 5.7, USP10 block 0.6, USP8 block 4.2, USP28 block -3.4, USP30 block -8.6 and USP7 inh 1.8.
CCOC(=O)C1CCN(Cc2nc3ccc([N+](=O)[O-])cc3c(=O)n2-c2cc(OC)cc(OC)c2)CC1 was read as USP17 block 17.9, USP10 block 6.4, USP8 block -134.7, USP28 block 0.2, USP30 block -10.4 and USP7 inh 4.4.
`Cc1cccc(NC(=O)c2nn(C)c3ccccc3c2=O)c1` gave USP17 block 64.3*, USP10 block -1.8, USP8 block 7.2, USP28 block 18.9, USP30 block 36.8* and USP7 inh -2.0.
For COc1ccc(NC(=O)c2nc3ccccc3nc2N2CCCCC2)c(OC)c1 the results were USP17 block -19.8, USP10 block -2.3, USP8 block 1.1, USP28 block 1.6, USP30 block -15.9 and USP7 inh -4.1.
